Source: PubChem BioAssay AID1347076 (National Center for Advancing Translational Sciences (NCATS), 2019)
The campaign covered roughly 400,000 compounds. About 13,000 (3.2%) were called active. About 18% were inconclusive and are not listed. The entries come from a sample that favours actives as a whole. Unmarked numbers belong to inactive results. Calls come from the whole dose curve; as a rule, active = well fitted cell-killing curve with a large enough effect; inconclusive = small, poorly fitted or top-dose-only effect, or effect the other way; inactive = flat fitted curve, though single readings scatter.

Assay: qHTS assay for MDR1-selective chemotherapeutics: Primary screen using the drug-selected MDR subline cells KB-V1; note: nearly all actives have a fitted effect of over 60% in size
Details: KB-V1 MDR cells viability, CellTiter-Glo, 72 h; series mostly up to 46.1 µM; activity change, negative = cytotoxicity: at the top concentration
Text: A prime difficulty in effectively treating cancer is the development of cellular resistance to multiple structurally unrelated anticancer drugs, a phenomenon known as multidrug resistance (MDR). […] Numerous strategies to overcome P-gp-mediated MDR have been explored, including the design of drugs that evade recognition and efflux, and development of inhibitors to block efflux and restore drug accumulation. […] An alternative approach is to exploit resistance by identifying drugs that target MDR cells over the non-resistant parental cells from which they were selected. […] The development of MDR1-selective agents represents a new strategy for resolving multidrug resistance, as it remains a long-standing clinical challenge for cancer chemotherapy.
Our goal is to identify compounds that selectively kill P-gp-expressing MDR cells. We will identify MDR1-selective compounds by comparing toxicity of compounds in the screening library against parental, drug-naive (KB-3-1) adenocarcinoma cells as well as their drug-selected MDR sub-line (KB-V1). The differential toxicity of compounds against these two cell lines will be used to identify MDR1-selective compounds, whose cytotoxicity is potentiated, rather than diminished, by P-gp expression. This assay will be utilized to conduct a quantitative high-throughput screen (qHTS) in collaboration with the NIH Chemical Genomics Center to identify selective agents, and probe hits arising from the screen will be validated using secondary assays and characterized through a well-established follow-up research program. This screen was run against the entire NCGC library collection of about 400,000 compounds.
NIH Molecular Libraries Probe Production Network [MLPCN]
NIH Chemical Genomics Center [NCGC]
PI: Michael Gottesman, National Cancer Institute, NIH
Briefly, 5 microL of media containing either KB-V1 cells (columns 1-2, 4-48) are dispensed into Greiner white, treated solid-bottom 1536-well assay plates (media-only control is added to column 3). Compounds are then transferred via Kalypsys pin tool equipped with 1536-pin array (10 nL slotted pins, V&P Scientific, San Diego, CA). Following addition of compound, the plates are incubated at 37 degrees C for 72 hours. CellTiter-Glo (2.5 µL/well) is then added, and the plates are read in a ViewLux reader (Perkin-Elmer, clear luminescence filter, 1 second exposure, 1x binning) following a 10 minute incubation. All cells are dispensed in DMEM phenol-red free media containing 10% FBS.
Library plates were screened starting from the lowest and proceeding to the highest concentration. Vehicle-only plates, with DMSO being pin-transferred to columns 5-48, will be inserted uniformly at the beginning and the end of each library in order to monitor and record any shifts in the background, which can be affected by reagent dispensers or loss in enzyme activity over time. Screening data will be corrected, normalized, and concentration-effect relationships will be derived by using publicly-available NCGC, NCATS curve fitting algorithms (http://ncgc.nih.gov/pub/openhts).
% is set by controls: 0 for no effect and ±100 for the full control effect; potency is the fitted concentration of half-maximal effect.

In the case of CCCCCCCCCCCCn1ccc(=N)cc1, the Potency was 8.2 µM (active).
In the case of COc1cc(C(c2c(O)c3ccccc3oc2=O)c2c(C)n(C)n(-c3ccccc3)c2=O)ccc1O (stereo not drawn), the Potency was “inactive”.
For CCCCCn1c(=O)c(C(=O)Nc2c(C)n(C)n(-c3ccccc3)c2=O)c(O)c2ccccc21, the Potency was 2.06 µM (active).
With CCCCCn1c(=O)c(C(=O)NCc2ccccn2)c(O)c2ccccc21 the Potency was 14.6 µM (active).
In the case of COC(=O)C1=C(c2ccc(OCc3ccccc3)cc2)C[C@@H]2CC[C@H]1N2C(=O)NCc1ccc(Cl)cc1, the Potency was 14.6 µM (active).
In the case of COC(=O)C1=C(c2ccc(-c3ccccc3)c(F)c2)C[C@@H]2CC[C@H]1N2C(=O)NCc1ccc(F)cc1, the Potency was 20.6 µM (active).
In the case of COC(=O)C1=C(c2ccc(OCc3ccccc3)cc2)C[C@@H]2CC[C@H]1N2C(=O)NCc1cccc(F)c1, the Potency was 7.31 µM (active).
With CC(Cc1ccccc1)NCCC(c1ccccc1)c1ccccc1 (stereo not drawn) the Potency was 14.6 µM (active).
For C/C(=N/O)c1ccc2ccc3ccccc3c2c1, the Potency was 3.26 µM (active).
For O=C(CCN1CCCCC1)NCC(=O)Nc1ccc(Br)cc1C(=O)c1ccccc1, the Potency was 18.4 µM (active).
With c1ccc2c(c1)[I+]c1ccccc1-2 the Potency was 16.4 µM (active).
In the case of CN1CCN(C(=S)SCC(=O)Nc2ccc(Cl)cc2C(=O)c2ccccc2)CC1, the Potency was 5.17 µM (active).
For CC12CCC(O)CC1CCC1C2CCC2(C)C(C(=O)CC(O)C(F)(F)F)CCC12 (stereo not drawn), the Potency was 23.1 µM (active).

First: COC(=O)C(O)(c1ccc(NC(=O)c2ccco2)c(OC)c1)C(F)(F)F (stereo not drawn)
Second: COC(=O)C1=C(c2ccccc2)C[C@@H]2CC[C@H]1N2C(=O)NCc1ccco1
The “activity change, negative = cytotoxicity” value of the first is lower: -1.11% for the first, 8.16% for the second.

Going from COC(=O)C1=C(c2cc3ccccc3s2)C[C@@H]2CC[C@H]1N2C(=O)NCCO to COC(=O)C1=C(c2ccc(F)cc2OCc2ccccc2)C[C@@H]2CC[C@H]1N2C(=O)NCc1ccc(Cl)cc1, the “activity change, negative = cytotoxicity” value falls from 7.44% to -28%.

First: CCCCCn1c(=O)c(C(=O)NCc2ccccc2)c(O)c2ccccc21
Second: CCCCn1c(=O)c(C(=O)Nc2ccccc2Cl)c(O)c2ccccc21
The “activity change, negative = cytotoxicity” value of the first is lower: -27.1% for the first, 6.12% for the second.

Compared with O=C(O)c1cc[c]([Sb](=[O])([OH])[OH])cc1[N+](=O)[O-], O=[N+]([O-])c1cnc2ccc3ccccc3c2c1 is lower in “activity change, negative = cytotoxicity” value: 19.3% for the first, 3.87% for the second.

First: Cc1ccc(S(=O)(=O)N(C)c2ccc(C(=O)NCC3(N(C)C)CCCCC3)cc2)cc1
Second: O=C(CN1CCCCC1)Nc1ccc(Br)cc1C(=O)c1ccccc1Cl
The “activity change, negative = cytotoxicity” value of the first is lower: -25.2% for the first, -7.61% for the second.

First: Cc1c(Oc2cc(NN3CCCCC3)c([N+](=O)[O-])cc2[N+](=O)[O-])cccc1[N+](=O)[O-]
Second: CCOC(=O)CNC(=O)N1Cc2cc(N3CCCCC3)ccc2-n2nncc2C1
The “activity change, negative = cytotoxicity” value of the first is lower: 0.977% for the first, 1.87% for the second.

Compared with CCC1(CC(C)c2ccccc2)C(=O)NC(=O)NC1=O (stereo not drawn), O=C1NC(=O)C(Cc2ccccc2)C(=O)N1 is higher in “activity change, negative = cytotoxicity” value: -16.6% for the first, -4.35% for the second.

Compared with C[N+]1(C)CCOC(O)(c2ccc(-c3ccc(C4(O)C[N+](C)(C)CCO4)cc3)cc2)C1 (stereo not drawn), CCOC(=O)C1(c2ccccc2)CCN(CC(O)c2ccc(NC(C)=O)cc2)CC1 (stereo not drawn) is lower in “activity change, negative = cytotoxicity” value: 19.4% for the first, -4.21% for the second.

Compared with ClC(Cl)(Cl)c1ccccc1, CC(Cc1ccccc1)NC=O (stereo not drawn) is lower in “activity change, negative = cytotoxicity” value: 15.8% for the first, 15.5% for the second.

Compared with COC(=O)C1=C(c2ccc(F)cc2OCc2ccccc2)C[C@@H]2CC[C@H]1N2C(=O)NCc1ccc2[nH]ccc2c1, COC(=O)C1=C(c2ccc(F)cc2OCc2ccccc2)C[C@@H]2CC[C@H]1N2C(=O)NCc1ccc(OC)c(OC)c1 is higher in “activity change, negative = cytotoxicity” value: -20.5% for the first, -0.539% for the second.

Compared with COC(=O)C1=C(c2ccccc2OCc2ccccc2)C[C@@H]2CC[C@H]1N2C(=O)NCc1ccc(OC)cc1, COC(=O)C1=C(c2ccc(F)cc2OCc2ccccc2)C[C@@H]2CC[C@H]1N2C(=O)NCc1ccc(C(C)(C)C)cc1 is higher in “activity change, negative = cytotoxicity” value: -16% for the first, -15.8% for the second.

Going from Nc1ccc(Cc2ccc(N)c(Cl)c2)cc1Cl to O=C(Nc1ccc(Cl)cc1C(=O)c1ccccc1)c1cc(Cl)cc(Cl)c1, the “activity change, negative = cytotoxicity” value rises from -0.293% to 0%.

Going from O=C(O)/C=C/c1ccc2c(c1)OCO2 to Oc1cc2c(cc1CN1CCN(c3ccccc3)CC1)OCO2, the “activity change, negative = cytotoxicity” value rises from -4.19% to 6.2%.

Compared with COc1ccc(-n2nnnc2C(c2cccc3ccccc23)N2CCC(n3c(=O)[nH]c4ccccc43)CC2)cc1 (stereo not drawn), Cc1ncoc1C(=O)NCC1=C(c2cccc3ccccc23)C[C@@H]2CC[C@H]1N2Cc1ccco1 is higher in “activity change, negative = cytotoxicity” value: -22.8% for the first, 0.247% for the second.

Compared with COC(=O)N1C(c2ccccc2)C1c1ccccc1 (stereo not drawn), CC1CCCN1CCC(C(N)=O)(c1ccccc1)c1ccccc1 (stereo not drawn) is lower in “activity change, negative = cytotoxicity” value: 9.07% for the first, -4.22% for the second.

Going from Fc1ccc(C2N3CCCN23)cc1 (stereo not drawn) to CC1CNCCN1c1ccc(Cl)cc1 (stereo not drawn), the “activity change, negative = cytotoxicity” value falls from 11.6% to -17.4%.

Going from CC(C)CN1Cc2cc(N3CCCCC3)ccc2-n2nncc2C1 to O=C(NC1CCCCC1)N1Cc2cc(N3CCCCC3)ccc2-n2nncc2C1, the “activity change, negative = cytotoxicity” value falls from 15.3% to 7%.

First: CC(=O)NC(=O)NC(C)Cc1ccccc1 (stereo not drawn)
Second: COC(=O)[C@@H]1C(OC(=O)c2ccccc2)CC2CCC1N2C (stereo partly drawn)
The “activity change, negative = cytotoxicity” value of the first is higher: 13.9% for the first, 8.91% for the second.

Going from C[C@]12CCCCC1=CC(=O)C1C2CC[C@@]2(C)C1C[C@@H](F)[C@@H]2O (stereo partly drawn) to C[C@]12CCC3C(CC[C@H]4C[C@@H](O)CC[C@]34C)C1CC[C@@H]2O (stereo partly drawn), the “activity change, negative = cytotoxicity” value rises from -14.1% to 1.24%.

First: CC(c1ccccc1)(c1ccccc1)c1ccncc1
Second: O=C(COC(=O)c1ccccc1)Nc1ccc(Cl)cc1C(=O)c1ccccc1
The “activity change, negative = cytotoxicity” value of the first is lower: -22.6% for the first, 9.26% for the second.

Going from C/C(CCc1c[nH]c2ccccc12)=N\O to Cc1cc(C)c2c(c1)NP(=S)(c1ccccc1)N2 (stereo not drawn), the “activity change, negative = cytotoxicity” value falls from 2.16% to -13.5%.

Compared with CC1(C)Cc2c(C#N)c(N3CCNCC3)nc(-c3ccco3)c2CS1, Cc1ccc(C(C)C)c(OCC(=O)N2CCN(CC(=O)N3CCOCC3)CC2)c1 is higher in “activity change, negative = cytotoxicity” value: -29.5% for the first, 25.3% for the second.

First: C[C@H]1CN([C@@H](C)CO)C(=O)CCCn2nncc2CO[C@H]1CN(C)C(=O)Oc1cccc2ccccc12
Second: COc1ccc(C2C=C(C)Oc3c2c(=O)oc2ccccc32)cc1OC (stereo not drawn)
The “activity change, negative = cytotoxicity” value of the first is higher: 0.932% for the first, -20.1% for the second.

Going from CC=C(C)C(=O)OC1CCN2CC=C(COC(=O)C(O)(C(C)OC)C(C)(C)O)C12 (stereo not drawn) to C[C@]12CCC3C(CC[C@H]4[C@H](O)[C@H](O)CC[C@]34C)C1CC[C@@H]2O (stereo partly drawn), the “activity change, negative = cytotoxicity” value rises from -1.56% to 1.98%.

Going from C=C(C)C1(CCCC)C(=O)NC(=S)NC1=O to Cn1c(O)c(C(=Nc2ccc(F)cc2)c2ccccc2)c(=O)n(C)c1=O, the “activity change, negative = cytotoxicity” value falls from 2.18% to -17.9%.
